NALP3 yeast inh: inhibitors of NALP3 inflammasome in yeast; Yeast reconstituted NLRP3/ASC/caspase-1, beta-gal luminescence, 24 h; inhibition, % at 10 µM; hit rate 0.39% among 330,000; AID 2825;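 active means inhibition of 50% or more; inactive means inhibition below 50%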;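 further: plate controls were induced DMSO wells for no effect and uninduced yeast grown without galactose for full effect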
NALP1 yeast inh: NALP1 inhibition. S. cerevisiae NALP1/ASC/caspase-1 growth, X-gal OD620, 72 h. inhibition, % at 10 µM. hit rate 0.61% among 280,000; in the data active means inhibition mostly above about 24%, no sharp cut-off; inactive means mostly below about 32%
tim10-1 inh: tim10-1 yeast growth inhibition. S. cerevisiae tim10-1 ts strain growth, BacTiter-Glo, 24 h. hit rate 2.2% among 330,000. inhibition, % at 20 µM;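 active means inhibition of at least 40%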;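 further: mutant grown at 25 °C; 0% = DMSO wells with yeast and 100% = wells holding no yeast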
TIM10 inh: TIM10 yeast growth inhibition; S. cerevisiae TIM10 strain growth, BacTiter-Glo luminescence, 24 h; hit rate 1.4% among 330,000; inhibition, % at 10 µM;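 active means inhibition of 40% or more at the single tested concentration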;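 further: wild-type TIM10 isogenic control strain grown at permissive 25 °C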
tim23-1 inh: inhibits growth of tim23-1 mutant yeast; hit rate 1.3% among 330,000; S. cerevisiae tim23-1 growth, BacTiter-Glo luminescence, 24 h; inhibition, % at 20 µM;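 active means growth inhibition of the mutant yeast at or above 50%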;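 further: temperature-sensitive mutant grown at 25 °C; plate controls were DMSO-treated mutant yeast for no effect and medium wells lacking yeast for full effect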
tim10-1 confirm: tim10-1 yeast growth inhibition, confirmed; hit rate 56% among 7,400; S. cerevisiae tim10-1 ts strain growth, BacTiter-Glo, 24 h; inhibition, % at 20 µM; shares compounds with tim10-1 inh; AID 463213;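 active means inhibition of yeast growth at or above a set limit in either of two repeat tests at 20 µM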;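 further: tim10-1 mutant grown at permissive 25 °C to find synthetic lethal compounds; 0% = DMSO yeast wells and 100% = medium wells without yeast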
tim10 confirm: TIM10 yeast growth inhibition, confirmed. AID 463215. S. cerevisiae tim10 strain growth, BacTiter-Glo luminescence, 24 h. hit rate 63% among 4,600. shares compounds with TIM10 inh. inhibition, % at 10 µM;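 active means inhibition of yeast growth at or above a set limit in either of two replicates at 10 µM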;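 further: this counterscreen used the strain with wild-type TIM10; 0% = yeast with DMSO and 100% = medium wells lacking yeast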
tim23-1 conf: tim23-1 yeast growth inhibition, confirmed; shares compounds with tim23-1 inh; S. cerevisiae tim23-1 growth, BacTiter-Glo luminescence, 24 h; inhibition, % at 20 µM; hit rate 83% among 4,400;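 active means inhibition above about 39% in either of two replicate wells at 20 µM, limit read from the data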;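 further: temperature-sensitive tim23-1 mutant grown at 25 °C; 0% = DMSO wells with yeast and 100% = medium wells without yeast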
* hit, by the source's call; · = no result shown. This is a sample that favours compounds with a hit; in the whole collection about 4% have one here.

SMILES	NALP3 yeast inh	NALP1 yeast inh	tim10-1 inh	TIM10 inh	tim23-1 inh	tim10-1 confirm	tim10 confirm	tim23-1 conf
O=C1NC(=O)N(Cc2ccc(F)cc2)C(=O)/C1=C\c1ccc([N+](=O)[O-])s1	12	·	70*	83*	60*	75*	25	76*
O=C(COc1ccc2ccc(=O)oc2c1)N1CCC(C(=O)O)(c2ccccc2)CC1	4	-2	6	5	15	·	·	·
CCOc1ccc(N2C(=O)NC(=O)/C(=C\c3cc(OC)c(OC)cc3[N+](=O)[O-])C2=O)cc1	-6	21	22	22	6	·	·	·
COc1ccc(-n2c(C)nc3ccccc3c2=O)c([N+](=O)[O-])c1	8	11	-1	0	7	·	·	·
C=C(C)CSc1nnc([C@@H](N)Cc2c[nH]c3ccccc23)o1	16	-2	42*	26	33	56*	·	·
CN1C2CCC1/C(=C/c1ccccn1)C(=O)/C2=C\c1ccccn1	·	101*	·	·	·	·	·	·
COc1ccc2nc(NC(=O)CCc3nc(C4=CCN(C)CC4)no3)sc2c1	1	-6	43*	-1	12	13	·	·
COC(=O)[C@@H]1C[C@]2(C(=O)O)c3ccccc3N(OOSc3ccccc3)[C@@H]2N1C(=O)OC	9	·	-6	2	-6	·	·	·
C/C=C1/C[N+]2(C)CCC34C(=C(C=O)[C@H]1C[C@@H]32)Nc1ccccc14 (stereo partly specified)	2	·	-25	-3	4	·	·	·
COC(=O)C1=C(c2ccc(OCc3ccccc3)cc2)C[C@@H]2CC[C@H]1N2C(=O)NC1CCN(Cc2ccccc2)CC1	14	·	15	6	25	·	·	·
Fc1ccc(C(OCCN2CCCC2)c2ccc(F)cc2)cc1	12	21	5	-6	6	·	·	·
CCN1/C(=C\C=C\C2=[N+](CC)c3ccccc3C2(C)C)C(C)(C)c2ccccc21	28	3	42*	46*	58*	28	27	40*
Cc1ccc(NC(=O)CN2C(=O)CN=C(c3ccccc3)c3cc(Cl)ccc32)cc1	19	21	45*	11	61*	20	·	52*
COC(=O)C1=C(c2cccc(Cl)c2)C[C@@H]2CC[C@H]1N2C(=O)NCC1CC1	0	·	23	-10	11	·	·	·
O=C1NC(=O)N(CCc2ccc(F)cc2)C(=O)/C1=C/c1cccs1	2	-9	52*	1	44	-6	·	·
O=C1NC(=O)N(Cc2ccco2)C(=O)/C1=C\c1cccn1CCOc1ccc(Cl)cc1	10	30	47*	41*	44	41*	39*	·
CCC(c1ccc(C)cc1)N1C(=O)C2C3CCC(O3)C2C1=O (stereo unspecified)	21	·	9	6	15	·	·	·
C=C1C(O)[C@@H]2O[C@]3(CC[C@H](/C=C/C(C)[C@@H]4CC(C)=CC5(O[C@H](C[C@@](C)(O)C(=O)O)CCC5O)O4)O3)CC[C@H]2O[C@@H]1C(O)CC(C)[C@H]1OC2(CCCCO2)CCC1C (stereo partly specified)	15	·	6	2	10	·	·	·
CCOc1cc2c(cc1OCC)-n1cccc1C(c1cc(OC)ccc1F)NC2 (stereo unspecified)	2	-2	25	30	26	·	·	·
O=C1N[C@@H](Cc2ccccc2)C(=O)N2[C@H]1C[C@H]1c3ccccc3N(OOSc3ccccc3)[C@H]12	11	·	15	44*	25	·	18	·
CCC(C)N1C(=O)NC(=O)C2(Cc3c(ccc4ccccc34)N(C)C2)C1=O (stereo unspecified)	13	4	45*	23	31	31*	·	·
Cc1ccc(Cn2cc(C=O)c(-c3ccc(C)cc3)n2)cc1	32	50	45*	27	53*	35*	·	65*
COc1cccc(CC(=O)N2CCN(Cc3cccc(Cl)c3)CC2)c1	14	-17	29	18	35	·	·	·
CC(C)(C)c1cc([N+](=O)[O-])cc(C(C)(C)C)c1O	12	-1	49*	25	43	44*	·	·
Cc1cccc(-n2c(C)nc3ccc(Cl)cc3c2=O)c1	14	0	5	5	19	·	·	·
SMILES	NALP3 yeast inh	NALP1 yeast inh	tim10-1 inh	TIM10 inh	tim23-1 inh	tim10-1 confirm	tim10 confirm	tim23-1 conf
COc1ccc(N2C(=O)NC(=O)/C(=C\c3ccc([N+](=O)[O-])s3)C2=O)cc1	21	-3	68*	81*	43	71*	38*	·
Clc1ccc(C[n+]2c(-c3ccccc3)cc(-c3ccccc3)cc2-c2ccccc2)cc1	16	·	45*	37	31	38*	·	·
CN1C(=O)C(=Cc2ccccc2OCCOc2ccc([N+](=O)[O-])cc2)C(=O)N(C)C1=O	14	3	50*	69*	74*	42*	66*	90*
COc1cc(/C=N/NP(=S)(c2ccccc2)c2ccccc2)ccc1O	2	-24	16	6	19	·	·	·
COc1ccccc1N1C(=O)NC(=O)/C(=C/c2ccc([N+](=O)[O-])s2)C1=O	24	·	77*	73*	67*	68*	19	70*
COc1cccc(-c2nn(CCC#N)cc2C(=O)Nc2ccccc2Cl)c1	21	22	-2	-2	15	·	·	·
NC1=C([N+](=O)[O-])C(c2ccc3c(c2)OCO3)c2c(c3ccccc3oc2=O)O1 (stereo unspecified)	-4	·	5	1	16	·	·	·
N[C@@H](Cc1c[nH]c2ccccc12)c1nnc(SCc2ccc(Cl)cc2)o1	6	13	39	41*	13	·	40*	·
Cc1cc(-c2ccccc2)cc(-c2ccccc2)[n+]1CCc1ccccc1	7	·	14	15	-4	·	·	·
COc1ccc(CN2C(=O)NC(=O)/C(=C\c3ccco3)C2=O)cc1	-13	26	6	-8	17	·	·	·
C[C@]12C=CC(=O)C=C1C=C[C@@H]1C2CC[C@]2(C)C(=O)CCC12 (stereo partly specified)	25	-4	19	10	25	·	·	·
Oc1cc(Cl)ccc1Oc1ccc(Cl)cc1Cl	20	·	39	45*	48	·	68*	·
CN1[C@@H]2CC[C@H]1CC(OC1c3ccccc3CCc3ccccc31)C2 (stereo partly specified)	25	·	26	11	0	·	·	·
CN1C(=O)C(=Cc2ccccc2OS(=O)(=O)c2ccccc2)C(=O)N(C)C1=O	-28	18	25	35	77*	·	·	73*

Screening results from PubChem.
